# Compounds with a hit are over-represented: about 1.8% of the library has one in this group of screens.
# Pemphigus Ab inh = inhibitors of pemphigus antibody binding to human desmoglein-3 | P32926 | DSG3-coupled beads, scFv-anti-DSG3-GFP binding, flow cytometry; active compounds read low | binding (percent of control), % at 10 µM | actives 0.48% (n = 310,000);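 active means binding more than 3 SD below its plate's average and above zero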;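 further: hits lower antibody fragment binding to DSG3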
# HDAC3 inh = blocks human histone deacetylase 3; O15379; recombinant HDAC3, fluorogenic peptide/trypsin coupled, fluorescence; inhibition, % at 8.3 µM; actives 0.15% (n = 320,000); AID 2718; in the data active means inhibition above about 26%, passing the limit was not always enough
# VLA-4 inh = inhibition in a human VLA-4 binding assay; inhibition, % (about 7 µM as worked out from the volumes in the protocol); P13612; AID 2557; VLA-4 expressing cells, ligand binding flow cytometry; actives 0.2% (n = 330,000)
# PKD1 inh = PKD1 (human) kinase inhibition | Q15139 | PKD1 kinase fluorescence polarization assay | inhibition, % (no concentration beside the values) | actives 0.056% (n = 200,000) | AID 797
# GRK2 inh = inhibitors of human GRK2 displacing RNA aptamer. P25098. bead flow cytometry, FAM-aptamer displacement from GRK2. inhibition of aptamer binding, % at 10 µM. actives 0.59% (n = 330,000). AID 488847;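 active means inhibition of aptamer binding above 40%, roughly 3 SD of noise, on plates passing a quality check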;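 further: median bead fluorescence of bound FAM aptamer so fluorescent compounds give negative values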
# LANA-H2A inh = blocks KSHV LANA binding to histone H2A/H2B; inhibition, % (concentration not given with the values); cell-free LANA-H2A/H2B peptide, fluorescence polarization; actives 0.6% (n = 320,000); in the data active means inhibition mostly above about 10%, no sharp cut-off; inactive means mostly below about 6.7%
# Target sequence (Q9QR71 whole entry, looked up): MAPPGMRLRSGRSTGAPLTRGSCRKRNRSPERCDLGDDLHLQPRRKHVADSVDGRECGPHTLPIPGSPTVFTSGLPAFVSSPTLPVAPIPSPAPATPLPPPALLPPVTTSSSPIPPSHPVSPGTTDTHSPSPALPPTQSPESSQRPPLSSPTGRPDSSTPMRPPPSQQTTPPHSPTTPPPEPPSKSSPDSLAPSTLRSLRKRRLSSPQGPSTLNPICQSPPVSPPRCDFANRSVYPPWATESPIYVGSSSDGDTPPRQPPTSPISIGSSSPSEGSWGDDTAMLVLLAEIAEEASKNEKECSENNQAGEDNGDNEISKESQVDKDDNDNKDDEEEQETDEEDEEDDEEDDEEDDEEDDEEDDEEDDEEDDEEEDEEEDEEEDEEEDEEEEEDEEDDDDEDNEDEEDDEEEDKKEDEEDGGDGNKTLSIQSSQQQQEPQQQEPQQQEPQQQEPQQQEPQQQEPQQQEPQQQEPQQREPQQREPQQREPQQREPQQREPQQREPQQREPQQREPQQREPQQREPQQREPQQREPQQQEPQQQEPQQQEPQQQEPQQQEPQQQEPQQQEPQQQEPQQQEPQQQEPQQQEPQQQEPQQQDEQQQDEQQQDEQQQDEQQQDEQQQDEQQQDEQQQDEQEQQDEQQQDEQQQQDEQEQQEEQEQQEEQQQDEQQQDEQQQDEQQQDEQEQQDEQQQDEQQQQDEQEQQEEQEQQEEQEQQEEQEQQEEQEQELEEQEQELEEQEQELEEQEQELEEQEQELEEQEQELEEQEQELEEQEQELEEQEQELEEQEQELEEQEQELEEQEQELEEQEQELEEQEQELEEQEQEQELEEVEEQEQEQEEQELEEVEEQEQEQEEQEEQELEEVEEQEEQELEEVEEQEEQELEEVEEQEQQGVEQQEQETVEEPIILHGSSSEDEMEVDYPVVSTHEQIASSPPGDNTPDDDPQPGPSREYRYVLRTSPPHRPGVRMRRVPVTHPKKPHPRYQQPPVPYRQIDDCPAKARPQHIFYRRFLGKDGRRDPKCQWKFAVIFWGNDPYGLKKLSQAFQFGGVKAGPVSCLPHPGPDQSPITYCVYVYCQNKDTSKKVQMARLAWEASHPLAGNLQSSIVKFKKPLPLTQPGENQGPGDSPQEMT
# Numbers stand for hits; - = inactive; ? = inconclusive; . = no result shown; + = active, no number. Unless noted, no stated cut-off is given here; in the data, active means inhibition above about 50%; inactive means the rest.
SMILES,Pemphigus Ab inh,HDAC3 inh,VLA-4 inh,PKD1 inh,GRK2 inh,LANA-H2A inh
C[C@]12c3[nH]c4ccccc4c3CCN1C(=O)C(CC(=O)NCc1ccco1)C[C@@H]2C(=O)N1CCCCC1 (some centres undefined),-,-,-,.,-,-
O=C(CCNC(=O)c1ccc(Br)cc1)NCc1ccco1,-,-,-,.,-,-
Oc1ccccc1C(Nc1nccs1)c1ccc2cccnc2c1O (centres undefined),70.0,-,-,.,-,-
CC1CC(C)CN(S(=O)(=O)c2ccc3c(c2)oc(=O)n3CC(=O)NCCCOC(C)C)C1 (centres undefined),-,-,-,.,-,-
CCN(CC(=O)NCc1cccs1)C(=O)COc1ccc(C(C)=O)cc1,-,-,-,.,-,+
O=C(CSc1nnc(-c2ccc(Cl)cc2)n1Cc1ccco1)Nc1ccc2c(c1)OCCO2,-,-,-,-,-,-
COc1ccc(C(=O)CN2CCN(S(=O)(=O)c3cccc([N+](=O)[O-])c3)CC2)cc1OC,-,53,-,-,-,-
NC(=O)c1ccsc1NC(=O)COC(=O)c1ccc(Cl)nc1,59,-,-,.,-,-
Nc1cc(OC(=O)c2ccc(F)cc2)nn1S(=O)(=O)c1ccc(F)cc1,-,60,-,.,-,-
Oc1cccc(/C=N/NC(=S)Nc2cccnc2)c1O,-,-,-,-,-,197
CCN(CC)c1ccc(/C=N/NC(=S)NCc2ccccc2)c(O)c1,-,-,-,-,42,-
CC(Oc1ccccc1Cl)C(=O)Nc1ccc(S(=O)(=O)N2CCCC2)cc1 (centres undefined),-,.,-,.,-,.
Cc1ccc(S(=O)(=O)n2nc(OC(=O)c3ccco3)cc2N)cc1,-,58,-,-,-,-
O=C(CN1CCC(n2nnc3cc(C(F)(F)F)ccc32)CC1)N1CCc2ccccc21,82,-,-,-,-,-
Cc1cccc(OCC(=O)NC(=S)Nc2ccc(S(=O)(=O)NC3CCCCC3)cc2)c1,63,-,-,-,-,-
Cc1cc(C)n2nc(C(=O)OCC(=O)c3c[nH]c4ccccc34)nc2n1,-,-,-,-,-,-
O=C(NC(=S)Nc1ccc(CN2CCOCC2)cc1)c1ccc(-c2cccc(Cl)c2)o1,.,-,-,.,-,-
CC1CCC2C(=O)N(c3ccc(Cc4ccncc4)cc3)C(=O)C2C1 (centres undefined),-,-,-,-,-,-
CCCc1cc(=O)[nH]c(SCC(=O)Nc2oc(C)c3c(C)n[nH]c(=O)c23)n1,?,-,-,.,-,-
O=C(Oc1ccc(N(Cc2cccs2)C2=NS(=O)(=O)c3ccccc32)cc1)c1ccccc1,-,69,-,-,-,-
CCOC(=O)c1c[nH]c2c(Cl)c(Cl)ccc2c1=O,86.0,-,-,-,-,-
NS(=O)(=O)c1cc2c(cc1Cl)NC=NS2(=O)=O,-,-,-,-,-,13
COCCn1c(Cc2ccccc2)nnc1SCC(=O)NC1CCCCC1,-,-,-,.,-,-
O=C(c1ccco1)N1CCN(c2ccnc3cc(Cl)ccc23)CC1,-,-,-,-,-,-
O=C(/C=C/c1cccc(C(F)(F)F)c1)OCC(=O)N1CCN(c2ccccc2)CC1,-,-,-,.,-,-
SMILES,Pemphigus Ab inh,HDAC3 inh,VLA-4 inh,PKD1 inh,GRK2 inh,LANA-H2A inh
CC(C)OC(=O)CSc1nc2c(cc1C#N)CCCCC2,87,-,-,-,-,-
Nc1ncnc2c1ncn2[C@@H]1O[C@H](CNC(=O)[C@@H]2CCN2)[C@@H](O)[C@H]1O,-,.,.,.,-,.
Cc1cc(C(=O)N2CCCC(C(=O)c3cccc(C(F)(F)F)c3)C2)nc(C)n1 (centres undefined),-,-,-,-,-,14
C[N+]1(C)CCC(=C(c2ccccc2)c2ccccc2)CC1,-,-,-,.,-,15
CN1C2=CC=CC=CC2=[N+](C)C12C=CC(=[N+]([O-])[O-])C=C2[N+](=O)[O-] (centres undefined),76,-,-,-,-,-
COCCn1c(SCC(=O)N2CCc3ccccc32)nc2c(c1=O)SC(C)C2 (centres undefined),-,-,-,.,-,8.1
Cc1c(C=N)c(O)n(C)c(=O)c1C#N,-,-,-,.,-,-
CCCCOc1ccc(C(=O)O)cc1,-,-,-,-,-,-
O=C(CSc1nnc(CNC(=O)c2cccs2)o1)NCCc1ccccc1,-,-,-,-,-,36
COC(=O)c1ccc(NC(=O)Nc2ccc(F)cc2)cc1,-,-,-,-,-,-
CCCOc1c(OC)cccc1C1CC(=O)Nc2cc3c(cc21)OCO3 (centres undefined),-,-,-,-,-,-
Cn1c(=O)c(N)c2c3c(c(Br)ccc31)C(=O)c1ccccc1-2,-,-,-,.,-,43
COc1cccc(C(=O)Nc2ccc(NC(=O)Cc3ccccc3)cc2)c1,92,-,-,.,-,-
CN(C)C(CNC(=O)c1ccc(C2SCCS2)cc1)c1ccccc1 (centres undefined),-,54,-,.,-,-

# Source: PubChem BioAssay (several laboratories)
